MEKK3 PB1 HTS – modulators of MEKK3-MEK5 PB1 binding, primary screen, biochemical, wildtype MEKK3, multiplex bead flow cytometry, Alexa488-MEK5; binding response (% of control), % at 10 µM; 1.4% of 290,000 active; Mitogen-activated protein kinase kinase kinase 3 (Homo sapiens), Q99759; bead-based flow cytometry, Alexa488-MEK5 binding to MEKK3; actives lie on both sides; 0 = blocked by unlabeled MEK5, 100 = vehicle;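 active means binding response more than 3 SD above or below the average of its plate-row segment, actives on both sides; inconclusive means wells at one plate position flagged as instrument error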;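 further: Alexa488 bead fluorescence after subtracting the streptavidin-only scavenger bead signal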
Rce1 inhib – yeast Rce1p protease inhibitors, primary screen, biochemical, fluorescence, cell-free homogeneous; CAAX prenyl protease 2 (Saccharomyces cerevisiae (strain ATCC 204508 / S288c)), Q03530; yeast membranes, quenched prenylated peptide cleavage fluorescence; calls only; 0.27% of 290,000 active; AID 2563, 2010;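 active means fall in fluorescence gain of 50% or more versus controls, with final raw signal at or below 3038400; inconclusive means same 50% fall but final raw signal above 3038400; inactive means fall in fluorescence gain under 50%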;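 further: plate controls were neutral control wells for no effect and wells lacking membranes for full effect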
Target sequence (Q03530 whole entry, looked up): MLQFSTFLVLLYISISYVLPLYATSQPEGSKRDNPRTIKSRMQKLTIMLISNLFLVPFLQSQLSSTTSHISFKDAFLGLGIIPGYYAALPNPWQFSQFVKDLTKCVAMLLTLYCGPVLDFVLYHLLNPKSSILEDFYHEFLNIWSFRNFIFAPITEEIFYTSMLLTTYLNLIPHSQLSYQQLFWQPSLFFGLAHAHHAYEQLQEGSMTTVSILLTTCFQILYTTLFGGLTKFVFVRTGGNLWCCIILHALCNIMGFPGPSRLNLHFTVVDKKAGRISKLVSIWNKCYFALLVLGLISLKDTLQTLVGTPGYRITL
UBC13 polyUb – UBC13 polyubiquitin chain formation inhibitors, primary screen, biochemical, TR-FRET, uHTS; Ubiquitin-conjugating enzyme E2 N (Homo sapiens), P61088; inhibition, % at 20 µM; 0.47% of 330,000 active; in the data active means inhibition above about 45%, passing the limit was not always enough; inconclusive means no clear call, values can overlap the other calls
Target sequence (P61088 whole entry, looked up): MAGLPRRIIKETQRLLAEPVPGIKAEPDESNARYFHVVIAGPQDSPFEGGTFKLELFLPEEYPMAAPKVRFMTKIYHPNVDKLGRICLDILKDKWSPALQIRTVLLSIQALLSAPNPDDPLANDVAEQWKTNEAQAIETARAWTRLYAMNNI
MEKK2 mut-MEK5 – MEK5 binding signal on mutant MEKK2 PB1, primary screen, biochemical, multiplex bead flow cytometry, Alexa488-MEK5; Alexa488-MEK5 binding to MEKK2 mutant; percent response, % at 10 µM; 0.35% of 290,000 active; in the data active means percent response above about 24%, passing the limit was not always enough
MEKK2 WT-MEK5 – modulators of MEK5 binding to wildtype MEKK2, primary screen, biochemical, multiplex bead flow cytometry, Alexa488-MEK5; binding response (% of control), % at 10 µM; 1.1% of 290,000 active; Alexa488-MEK5 binding to MEKK2 WT; actives lie on both sides; AID 1531, 2009; Mitogen-activated protein kinase kinase kinase 2 (Homo sapiens), Q9Y2U5; in the data active means binding response below about 67% or above about 130%; inconclusive means no clear call, values can overlap the other calls; inactive means in between
MEKK2wt confirm – modulators of MEK5 binding to wildtype MEKK2, confirmation, biochemical, single concentration, multiplex bead flow cytometry | binding response (% of control), % at 10 µM | shares compounds with MEKK3 PB1 HTS | Alexa488-MEK5 binding to MEKK2 WT; actives lie on both sides | 2.4% of 5,900 active; in the data active means binding response below about 16% or above about 210%; inactive means in between
MEKK2mut-MEK5 – mutant MEKK2 PB1-MEK5 binding signal retest – biochemical, single concentration, multiplex bead flow cytometry, confirmation | 2% of 5,900 active | Alexa488-MEK5 binding to MEKK2 mutant | shares compounds with MEKK3 PB1 HTS | percent response, % at 10 µM | AID 1893, 2009; in the data active means percent response mostly above about 71%, no sharp cut-off; inactive means mostly below about 38%;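 further: higher means compound restores mutant binding toward wildtype level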
MEKK3-MEK5 inh – MEKK3 wild-type PB1 binding to MEK5, inhibitors, confirmation, biochemical, bead multiplex flow cytometry, single concentration, wildtype; shares compounds with MEKK3 PB1 HTS; Alexa488-MEK5 binding to MEKK3; stronger effect = lower value; binding response (% of control), % at 10 µM; 1.8% of 5,900 active;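 active means binding response below 72% of control, or above a set upper limit, though filed actives all read lower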;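 further: 100% = DMSO only wells and 0% = binding blocked by excess unlabeled MEK5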
* = called active by the depositor; i = inactive; ? = inconclusive; · = no result shown; + = active, no number; [ ] = another dose, or the depositor's remark. Sampled rows, rich in hits. Any-hit rate of the full collection: about 2.5%.

SMILES | MEKK3 PB1 HTS | Rce1 inhib | UBC13 polyUb | MEKK2 mut-MEK5 | MEKK2 WT-MEK5 | MEKK2wt confirm | MEKK2mut-MEK5 | MEKK3-MEK5 inh
CCCOc1ccc(C(=O)NNC(=O)CCNC(=O)c2ccco2)cc1OC | · | i | -1.4 | · | · | · | · | ·
COc1ccc(CCNc2ccc(S(=O)(=O)N3CCCC3)cc2[N+](=O)[O-])cc1 | 142.0* | i | -2.8 | -1.0 | 107.0 | 103.0 | -2.0 | 101.0
COc1ccc(C(=O)NC(C)c2nnc(SCC(=O)NC3CCCC3)n2C)cc1 (configuration not stated) | 98.0 | i | 4.5 | 4.0 | 95.0 | · | · | ·
COc1ccccc1CNC(=O)CN1C(=O)NC2(CCOc3ccccc32)C1=O (configuration not stated) | · | · | -8.9 | · | · | · | · | ·
Cc1nn(-c2cccc(C(F)(F)F)c2)c(=O)c2noc(C)c12 | 90.0 | i | -5.2 | -21.0 | 85.0 | · | · | ·
CC(C)(C)c1nnc(N/N=C/c2cc(Br)ccc2O)n(N)c1=O | 142.0* | i | · | 0.0 | 105.0 | 122.0 | 14.0 | 106.0
CSc1ccccc1NC(=O)CN(c1cccc(C)c1)S(C)(=O)=O | 67.0*[inhibitor] | i | 3.2 | -11.0 | 81.0 | 98.0 | -7.0 | 98.0
Fc1ccccc1/C=C/c1ccc2ccccc2n1 | 130.0* | i | 7.0 | 5.0 | 108.0 | 101.0 | -4.0 | 99.0
Clc1ccc(OCCN2CCCCC2)cc1Cl | 104.0 | i | 0.2 | 1.0 | 102.0 | · | · | ·
O=C(Nc1ncccn1)c1cc([N+](=O)[O-])cc([N+](=O)[O-])c1 | 106.0 | i | -13.7 | 0.0 | 102.0 | · | · | ·
COc1ccccc1CNC(=O)CSc1ccc(-c2cccc([N+](=O)[O-])c2)nn1 | 104.0 | i | -13.1 | 3.0 | 104.0 | · | · | ·
CCCc1nc(C)cc(N2CCN(c3ccccc3)CC2)n1 | 105.0 | i | 5.2 | 6.0 | 106.0 | · | · | ·
CCOc1ccccc1C1C(C(=O)Nc2ccccc2OC)=C(C)Nc2nnnn21 (configuration not stated) | 113.0 | i | -0.7 | 26.0* | 111.0 | 101.0 | 4.0 | 100.0
C=CCn1c(SCC(=O)Nc2sc(C)c(C)c2C(=O)OCC)nnc1-c1sc(N)nc1C | 100.0 | i | 4.8 | 14.0 | 99.0 | · | · | ·
O=[N+]([O-])c1ccc2sc(SCc3nc4ccccn4c3Br)nc2c1 | 138.0* | i | -8.3 | 0.0 | 104.0 | 102.0 | -2.0 | 102.0
CC1CC1C(=O)N1CCN(S(=O)(=O)c2cccc(F)c2)CC1 (configuration not stated) | · | i | -0.8 | · | · | · | · | ·
Cc1ccc2nc(Cl)c3cc(C(=O)N(CCN(C)C)Cc4ccco4)sc3c2c1 | 96.0 | i | 24.8 | 5.0 | 149.0* | 137.0 | 21.0 | 104.0
CC(C)CCOP(=O)(c1ccccc1)c1ccccc1 | 112.0 | i | 5.3 | -1.0 | 104.0 | · | · | ·
CCOc1ccc(OCC)c(S(=O)(=O)n2ccnc2C)c1 | 115.0 | i | -1.9 | 25.0* | 121.0 | 92.0 | -6.0 | 97.0
COc1cc(-c2nnn(CC(=O)NC3CCS(=O)(=O)C3)n2)ccc1OCc1ccccc1 (configuration not stated) | 0.0*[inhibitor] | i | -5.3 | -24.0 | 0.0*[inhibitor] | 105.0 | 1.0 | 106.0
Cc1[nH]c2ccccc2c1C(=O)COc1ccccc1 | 142.0* | i | 7.9 | 1.0 | 118.0 | 102.0 | 3.0 | 101.0
NC(=O)COc1ccc(-c2noc(COc3ccccc3[N+](=O)[O-])n2)cc1 | 132.0* | i | 1.4 | 1.0 | 119.0 | 96.0 | 1.0 | 100.0
CNCC(=O)Nc1c(C)n[nH]c1C | 148.0* | i | 3.5 | 1.0 | 108.0 | 113.0 | 11.0 | 106.0
CCCn1cnc2c(=S)nc(N)[nH]c21 | 80.0 | i | 10.6 | -30.0 | 77.0 | · | · | ·
CCN(CC)C(=O)C1CCC(CNS(=O)(=O)c2cccc3cccnc23)CC1 (configuration not stated) | 115.0 | i | 2.6 | 6.0 | 114.0 | · | · | ·
SMILES | MEKK3 PB1 HTS | Rce1 inhib | UBC13 polyUb | MEKK2 mut-MEK5 | MEKK2 WT-MEK5 | MEKK2wt confirm | MEKK2mut-MEK5 | MEKK3-MEK5 inh
O=S(=O)(Nc1ccc2c(c1)OCO2)c1cccs1 | 132.0* | · | -2.4 | 8.0 | 128.0 | 104.0 | 3.0 | 108.0
Cn1cccc1C(=O)NC(=O)CSc1nnc(C2CC2)n1-c1ccccc1 | 127.0* | i | -7.1 | 8.0 | 122.0 | 93.0 | -4.0 | 95.0
CCN(CC)CCNC(=O)c1cc(-c2cccnc2)nc2ccc(S(=O)(=O)N3CCC(C)CC3)cc12 | 104.0 | i | 6.5 | 6.0 | 122.0 | · | · | ·
Cc1ccc(C2=N/C(=C/c3cccs3)C(=O)N2Nc2ccccc2)cc1 | 81.0 | i | -9.0 | -15.0 | 52.0*[inhibitor] | 55.0 | -18.0 | 91.0
CCOc1ccc(N(C)S(=O)(=O)c2ccc(C)c(C(=O)OCC(=O)c3c[nH]c4ccccc34)c2)cc1 | 116.0 | i | -5.3 | 0.0 | 108.0 | · | · | ·
C/C(=N\NC(=O)CCC(=O)NCc1ccccc1)c1ccco1 | 98.0 | i | 4.6 | -1.0 | 103.0 | · | · | ·
O=C(Nc1cccc(OC(=O)c2ccc(Br)o2)c1)c1ccccc1 | 96.0 | i | -2.6 | 3.0 | 99.0 | · | · | ·
CCCCNc1c2c3c(cccc3n(C)c1=O)C(=O)c1ccccc1-2 | 74.0 | i | -92.1 | -21.0 | 41.0*[inhibitor] | 72.0 | -13.0 | 95.0
COC(=O)C1=C(C)N(Cc2ccccc2)C(=NCCc2c[nH]c3ccccc23)N[C@H]1c1ccccc1 | · | · | 37.6 | · | · | · | · | ·
O=C1c2ccccc2C(=O)N1CN(C(=O)COc1ccc(Cl)cc1Cl)c1cccc(F)c1 | 139.0* | i | 8.0 | 1.0 | 105.0 | 99.0 | -1.0 | 100.0
CCOC(=O)n1c(O)c(N=NC(N)=S)c2cc(C)ccc21 | 68.0*[inhibitor] | i | 16.2 | -20.0 | 69.0 | 104.0 | 2.0 | 103.0
Cc1ccc(C)c(CN2CCC(CNC(=O)Nc3ccc(F)c(Cl)c3)CC2)c1 | 101.0 | i | 23.7 | 19.0 | 130.0 | · | · | ·
CCN(CC)c1ccc2nc3c4ccccc4c(=O)cc-3oc2c1 | 89.0 | i | -19.5 | -26.0 | 53.0*[inhibitor] | 76.0 | -14.0 | 96.0
CC(C)(C)NC(=S)NCc1ccc2c(c1)OCO2 | 100.0 | i | -11.3 | -2.0 | 100.0 | · | · | ·

Screening data as filed in PubChem BioAssay.
